Only some compounds are listed: those with a hit (about 19% of all), similar ones and a draw of the others.
IL-1B inflam inh: inflammasome signaling inhibition, IL-1 beta readout; actives 4.7% (n = 360,000); activity change, % at 57.5 µM; THP-1 LPS/ATP IL-1B secretion, AlphaLISA, 16 h; stronger effect = lower value; in the data active means activity change below about -50%; inconclusive means mostly about -30% to -49%
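Secreted IL-1B measured by AlphaLISA bead assay after 16 h compound exposure of THP-1 cells; compounds (final up to 57.5 uM) added 1 h before LPS (250 ng/mL) and ATP (1.25 mM) stimulation; lower signal means less secretion.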
HT1080-NT tox: kills 2HG-producing HT-1080-NT fibrosarcoma cells; HT-1080-NT fibrosarcoma viability, CellTiter-Glo ATP luminescence, 48 h; Potency, µM (titrated, usually from 46.1 µM), for inactives: at the highest dose activity, negative = less viability, most hits filed as cytotoxic; actives 1.6% (n = 360,000);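 further: NT is the 2HG producing partner of a matched IDH1 knockdown line; potency means the concentration at half of the fitted maximal effect; 0% = DMSO-treated cells and -100% = media-only wells without cells; nearly all actives have a fitted effect of over 55% in size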
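A 48-hour cytotoxicity screen used HT-1080-NT cells plated 2 hours before compound delivery. ATP-based CellTiter-Glo luminescence measured viability, normalized to DMSO and no-cell controls.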
HT1080 IDH1KD tx: kills HT-1080 cells with IDH1 knockdown | HT-1080 IDH1 knockdown viability, ATP luminescence, 48 h | Potency, µM (highest dose often 46.1 µM), for inactives: at the top dose activity, negative = toxicity, usual class: cytotoxic | actives 2% (n = 360,000);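 further: potency means the concentration at half of the fitted maximal effect; 0% = DMSO wells and -100% = cell-free medium wells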
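HT-1080-IDH1KD cells (IDH1 knocked down), 750/well in RPMI with 5% FBS, treated with compound 48 h at 37 degrees C. Viability by CellTiter-Glo luminescence, normalised to DMSO and no-cell wells; concentration-response curves classed.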
TDP1 cell CPT: growth inhibition of DT40 Tdp1-/-;hTDP1 cells with camptothecin (screen for TDP1 inhibitors); chicken DT40 Tdp1-/-;hTDP1 cells + 20 nM CPT, ATP luminescence, 48 h; actives 12% (n = 420,000); Potency, µM (top dose mostly 46.2 µM), for the others: at the highest dose activity change, negative = growth inhibition, hits mostly inhibitors; further: potency means the concentration at half of the fitted maximal effect; nearly all actives have a fitted effect of over 55% in size
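Chicken DT40 Tdp1-/- cells complemented with human TDP1, 400 cells/well, exposed to compounds plus 20 nM camptothecin for at least 48 h at 37 C; viability read as ATP content by CellTiter-Glo luminescence.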
TDP1 cell noCPT: qHTS for Inhibitors of human tyrosyl-DNA phosphodiesterase 1 (TDP1): qHTS in cells in absence of CPT | DT40 Tdp1-/- hTDP1 cells, no CPT, ATP luminescence, 48 h | Potency, µM (titrated, usually from 46.2 µM), for the others: at the top dose activity change, negative = growth inhibition, hits mostly inhibitors | actives 15% (n = 420,000); further: potency means the concentration at half of the fitted maximal effect; nearly all actives have a fitted effect of over 55% in size
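Chicken DT40 Tdp1-/- cells complemented with human TDP1, screened without camptothecin (DMSO vehicle only), 400 cells/well. Compounds pin-transferred, cells incubated at 37 °C for at least 48 hr. Growth read as ATP-dependent luminescence (CellTiter-Glo, 30 min at RT).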
An asterisk follows results filed as active; ? = inconclusive; nt = no result given; [ ] = dose if it differs, or a comment. Unless noted, the call rests on the fitted dose curve; in most records, active means well fitted curve in the direction sought with a large enough effect; inconclusive means small, poorly fitted or top-dose-only effect, or another doubt; inactive means no such curve, though single readings can be large; an effect the other way counts as inactive or inconclusive. Unless noted, on the % scale 0 is the no-effect control and ±100 the full control effect.

SMILES	IL-1B inflam inh	HT1080-NT tox	HT1080 IDH1KD tx	TDP1 cell CPT	TDP1 cell noCPT
CC1=C(C(=O)N2CCCCCC2)CC(CC(=O)NCCc2ccccn2)C(=O)N1CCC1=CCCCC1 (stereo unspecified)	nt	-2%	-2%	?	?
CC1=CC(=Nc2c(C)n(C)n(-c3ccccc3)c2=O)C=C(C)C1=O	0	-2%	?	?	21µM*
O=C(NC(c1ccc(Cl)cc1)c1ccsc1)C1CCN(Cc2cccc(Cl)c2)CC1 (stereo unspecified)	0	?	?	5.2µM*	4.6µM*
CN1c2ccccc2-c2nc(SCC(=O)Nc3ccccc3)ncc2S1(=O)=O	nt	nt	nt	?	18µM*
CCOC(=O)c1cc(S(=O)(=O)NCc2ccc(Cl)cc2)[nH]n1	nt	nt	nt	-10%	-20%
COc1cc2c(c(OC)c1OC)-c1ccc(OC)c(=O)cc1[C@@H](N(C)CC#CCO)CC2	48	0.0073µM*	0.16µM*	0.21µM*	0.18µM*
C/C(=N\NC(N)=O)c1ccc(-n2ccnc2)cc1	-5	14%	10%	-5%	-2%
O=C(Nc1cc(F)ccc1F)C1COc2ccccc2C1 (stereo unspecified)	nt	nt	nt	-22%	-11%
Cc1ccc2oc(-c3cc(NC(=O)CC(C)C)ccc3Cl)nc2c1	nt	nt	nt	10µM*	12µM*
O=C(OCC(=O)N1CCOCC1)c1cc(=O)[nH]c2ccccc12	4	-1%	-4%	-5%	-7%
COc1ccc(/C=N/Nc2nnc(-c3ccccc3)c(=O)[nH]2)cc1	-71*	13µM*	13µM*	12µM*	7.3µM*
Fc1ccccc1Nc1nc(N2CCOCC2)nc(N2CCOCC2)n1	-19	-1%	2%	21µM*	?
CC(=O)Nc1cc(-c2ccccc2N(C)C)cn2c(-c3ccccc3)cnc12	6	?	?	16µM*	23µM*
Cc1ccc(Sc2ccc(CN3CCCC3)cc2[N+](=O)[O-])cc1	0	-17%	-9%	6.5µM*	5.8µM*
CCC[C@H]1CN(c2ccccc2)C(=O)[C@@H]1CC(=O)Nc1ccc(Br)cc1	21	0%	0%	4%	-2%
Cc1cc(/C=C(\C#N)C(=O)Nc2ccc(F)cc2)c(C)n1-c1ccc(N2CCOCC2)c([N+](=O)[O-])c1	-13	-1%[9.24 µM]	-15%	8.2µM*	12µM*
CCOP(=O)(c1ccc(N(C)C)cc1)C(O)c1ccc(OC)cc1 (stereo unspecified)	-1	8%	5%	-2%	-5%
Cc1ccc(CN2CCN(CC3CC4C=CC3C4)CC2)cc1 (stereo unspecified)	13	1%	3%	-24%	?
C=CC[C@H](CC(=O)NCCO)C(=O)N[C@@H](COC(=O)[C@@H](CC=C)Cc1ccc(F)cc1)Cc1ccccc1	-7	0%	1%	21µM*	?
COc1cc(-c2noc(-c3ccc(NCc4cccnc4)c([N+](=O)[O-])c3)n2)cc(OC)c1OC	nt	nt	nt	7.3µM*	6.5µM*
CN=c1scc(-c2cccs2)n1/N=C/c1ccccc1O	-3	?	?	?	23µM*
Cc1nc(SCC(=O)NCC2CCCO2)[nH]c(=O)c1C (stereo unspecified)	15	3%	3%	2%	0%
CC1OC23CCCCC2C(C#N)(C(=N)O3)C1(C#N)C#N (stereo unspecified)	?	8%	10%	?	?
Cc1ccc(CNS(=O)(=O)c2c(C)nc3sc(C)cn3c2=O)cc1	nt	nt	nt	?	-26%
OC(CSc1ccc(F)cc1)CN1CCN(c2ccccc2)CC1 (stereo unspecified)	-5	1%	1%	-14%	-8%
SMILES	IL-1B inflam inh	HT1080-NT tox	HT1080 IDH1KD tx	TDP1 cell CPT	TDP1 cell noCPT
CC1(C(=O)NS(=O)(=O)c2cccs2)CCN1C(=O)c1ccccc1 (stereo unspecified)	12	17%	22%	15%	15%
Cc1c(C(=O)NC(C)(C)CO)sc2ncnc(NCCN(C)C)c12	nt	nt	nt	12%[9.04 µM]	-10%
COc1ccc(CCNC(=O)c2nc(SCc3ccccc3F)ncc2Cl)cc1OC	nt	nt	nt	18µM*	23µM*
N[C@@H](C(=O)O)c1ccc(O)c(C(=O)O)c1	nt	nt	nt	14%	-11%
Cc1ccc(-c2c(C(=O)O)c3ccccc3[nH]c2=O)cc1	32	18%	11%	13%	0%
Cc1ccc(NC(=O)C2CCCN2C(=O)NC2CCCCC2)cc1F (stereo unspecified)	22	-7%	-3%	6%	5%
COc1ccc(C)c2sc(N(CCN(C)C)C(=O)/C=C/c3cccs3)nc12	-71*	21µM*	?	?	?
O=C1[C@H]2[C@@H](c3ccccc3)N[C@]3(CCCN(Cc4ccc(F)cc4)C3=O)[C@H]2C(=O)N1Cc1ccccc1	-23	1%	5%	?	16µM*
c1ccc(CCNc2nc(-c3ccncc3)nc3ccccc23)cc1	-6	?	4.1µM*	21µM*	18µM*
COC(=O)c1ccc(CSc2nc3c(cnn3-c3ccc(C)c(C)c3)c(=O)[nH]2)o1	69	7%	1%	?	26µM*
CC(=O)c1cccc(NC(=S)NC(=O)c2ccc(C)cc2)c1	-7	0%	-3%	?	18µM*
CCOc1ccc2oc(C(=O)OCC(=O)N(CC(C)C)c3c(N)n(Cc4ccccc4)c(=O)[nH]c3=O)c(C)c2c1	?	3%	-15%	?	?
Cc1ccc(N(CC(=O)NCc2ccccc2)C(=O)c2csnn2)cc1	0	0%	10%	2%	?
Cn1c(=O)n(C/C=C/c2ccccc2)c(=O)c2c1nc1n2CCCN1c1ccc(F)cc1	-17	-1%	-4%	-29%	?
COc1ccc(N(CC(=O)N2CCN(c3ccccc3)CC2)S(=O)(=O)c2c(C)noc2C)cc1	-14	0%	6%	?	?
CCCCC(=O)Nc1nnc(-c2ccco2)o1	11	17%	18%	4%	0%
CCN(CC(=O)Nc1ccccc1-c1ccccc1)Cc1nc2ccccc2c(=O)[nH]1	46	5.8µM*	4.6µM*	5.8µM*	4.6µM*
Cc1cc(C)c(OCCCCN(C)Cc2ccccc2)c(C)c1	-2	-17%	-2%	?	23µM*
Clc1ccc(-c2nnc3n2CCCCC3)cc1	71	6%	8%	-11%	8%
